Experimental findings from PubChem BioAssay (EPA / NIEHS) are described below.

Results filed as inconclusive are left out. The source made the active and inactive calls. Rule for the calls, unless noted: active = hit-call score of the fitted dose curve at least 0.9, where 1 is the maximum; inactive = score below 0.9.

Read-out in assay [1]: Phosphatase and tensin (PTEN), PTEN (gene 5728)
Description: LTEA_HepaRG_PTEN: Life Technologies and Expression Analysis (LTEA) Assay for Phosphatase and tensin (PTEN) using HepaRG (AID 2283523). The note with it: mRNA level, 48 h; actives raise or lower the signal. The essentials: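 Read-out: TaqMan qRT-PCR of PTEN transcript, normalized to three housekeeping genes, fitted in both directions against 0.5% DMSO. Differentiated human HepaRG cultures received chemicals for 48 h, eight-point half-log series topping at 100 uM.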

Read-out in assay [2]: solute carrier (SLC22A1), SLC22A1 (gene 6580)
Nature of the assay: LTEA_HepaRG_SLC22A1: Life Technologies and Expression Analysis (LTEA) Assay for solute carrier (SLC22A1) using HepaRG (AID 2283524).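 For AC50: differentiated human HepaRG liver cells in serum-free induction medium.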 The note with it: mRNA level, 48 h; actives raise or lower the signal. In short, it runs like this: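 Transcript level of SLC22A1 quantified by qRT-PCR (normalized to three housekeeping genes) after 48 h chemical exposure of HepaRG cells, eight concentrations up to 100 µM, half-log steps, 0.5% DMSO vehicle. Gain or loss relative to DMSO fitted bidirectionally.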

Read-out in assay [3]: NAD(P)H dehydrogenase [quinone] 1 (NQO1), NQO1 (gene 1728)
Nature of the assay: LTEA_HepaRG_NQO1: Life Technologies and Expression Analysis (LTEA) Assay for NAD(P)H dehydrogenase [quinone] 1 (NQO1) using HepaRG (AID 2283526). The note with it: mRNA level, 48 h; actives raise or lower the signal. The essentials:
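qRT-PCR read-out (Fluidigm TaqMan), normalized to three housekeeping genes, after 48 h chemical exposure of HepaRG cells. Concentrations: eight points, top 100 uM, half-log steps, 0.5% DMSO vehicle. Gain or loss of signal fitted relative to DMSO.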

Read-out in assay [4]: Nuclear factor erythroid 2-related factor 2 (Homo sapiens) (UniProt Q16236)
Description: LTEA_HepaRG_NFE2L2: Life Technologies and Expression Analysis (LTEA) Assay for Nuclear factor erythroid 2-related factor 2 (NFE2L2) Transcription Factor using HepaRG (AID 2283527). The following applies: mRNA level, 48 h; actives raise or lower the signal. In short, it runs like this: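 NFE2L2 transcript level was read by qRT-PCR (housekeeping ACTB/GAPDH/POLR2A normalisation) after 48 h chemical treatment of HepaRG in serum-free induction medium. Duplicate 8-point half-log curves, top 100 uM, 0.5% DMSO vehicle; up- or down-regulation fitted against vehicle.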

Read-out in assay [5]: succinate dehydrogenase complex iron sulfur subunit B (SDHB), SDHB (gene 6390)
Description: LTEA_HepaRG_SDHB: Life Technologies and Expression Analysis (LTEA) Assay for succinate dehydrogenase complex iron sulfur subunit B (SDHB) using HepaRG (AID 2283528). The following applies: mRNA level, 48 h; actives raise or lower the signal. In short, it runs like this:
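Readout is SDHB transcript level by qRT-PCR, normalised to three housekeeping genes and fitted bidirectionally against 0.5% DMSO vehicle. Human HepaRG cells were treated for 48 h at up to 100 uM.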

Read-out in assay [6]: Signal transducer and activator of transcription 3 (Homo sapiens) (UniProt P40763)
Nature of the assay: LTEA_HepaRG_STAT3: Life Technologies and Expression Analysis (LTEA) Assay for Signal transducer and activator of transcription (STAT3) using HepaRG (AID 2283529). The note with it: mRNA level, 48 h; actives raise or lower the signal. In short, it runs like this: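 STAT3 transcript quantified by qRT-PCR against three housekeeping genes (ACTB, GAPDH, POLR2A), fitted both directions relative to DMSO. HepaRG cultures exposed 48 h to eight half-log concentrations, top 100 uM, 0.5% DMSO, serum-free induction medium.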

Read-out in assay [7]: solute carrier (SLCO1B1), SLCO1B1 (gene 10599)
Description: LTEA_HepaRG_SLCO1B1: Life Technologies and Expression Analysis (LTEA) Assay for solute carrier (SLCO1B1) using HepaRG (AID 2283530). The note with it: mRNA level, 48 h; actives raise or lower the signal. In short, it runs like this: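 Human HepaRG cultures treated for 48 h with an eight-concentration half-log series topping at 100 uM; SLCO1B1 measured by qRT-PCR and fitted bidirectionally relative to DMSO.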

Read-out in assay [8]: sulfotransferase 2A1 (SULT2A1), SULT2A1 (gene 6822)
Nature of the assay: LTEA_HepaRG_SULT2A1: Life Technologies and Expression Analysis (LTEA) Assay for sulfotransferase 2A1 (SULT2A1) using HepaRG (AID 2283531). The following applies: mRNA level, 48 h; actives raise or lower the signal. The essentials: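 Gene-expression endpoint in a human liver cell line: SULT2A1 mRNA change after 48 h chemical treatment, curves fitted in both directions relative to 0.5% DMSO vehicle. Concentrations spanned eight half-log steps from 100 uM.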

Read-out in assay [9]: Transforming Growth Factor (TGFA), TGFA (gene 7039)
Nature of the assay: LTEA_HepaRG_TGFA: Life Technologies and Expression Analysis (LTEA) Assay for Transforming Growth Factor (TGFA) using HepaRG (AID 2283532). The following applies: mRNA level, 48 h; actives raise or lower the signal. In short, it runs like this:
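TGFA transcript quantified by qRT-PCR (Fluidigm arrays) against three housekeeping genes, after 48 hours chemical treatment of HepaRG cells. Top concentration 100 uM with half-log dilutions, 8 points, duplicates, 0.5% DMSO.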

Read-out in assay [10]: Transforming Growth Factor (TGFB1), TGFB1 (gene 7040)
Description: LTEA_HepaRG_TGFB1: Life Technologies and Expression Analysis (LTEA) Assay for Transforming Growth Factor (TGFB1) Transporter using HepaRG (AID 2283533). The note with it: mRNA level, 48 h; actives raise or lower the signal. In short, it runs like this:
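Eight-point concentration-response (max 100 uM, half-log) in HepaRG under serum-free induction conditions, 48 h. TGFB1 mRNA by qRT-PCR, housekeeping-normalized.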

Read-out in a further assay: TIMP1, TIMP1 (gene 7076)
Description: LTEA_HepaRG_TIMP1: Life Technologies and Expression Analysis (LTEA) Assay for TIMP1 using HepaRG (AID 2283534). The following applies: mRNA level, 48 h; actives raise or lower the signal. In short, it runs like this:
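TIMP1 induction or repression in HepaRG cells after 48 h chemical exposure (eight concentrations, highest 100 uM), assessed by normalized qRT-PCR with bidirectional fitting to DMSO controls.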

Read-out in assay [11]: Tumor necrosis factor receptor 1 (TNFRSF1A), TNFRSF1A (gene 7132)
Description: LTEA_HepaRG_TNFRSF1A: Life Technologies and Expression Analysis (LTEA) Assay for Tumor necrosis factor receptor 1 (TNFRSF1A) using HepaRG (AID 2283535). The note with it: mRNA level, 48 h; actives raise or lower the signal. In short, it runs like this: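 Assay uses 48 h chemical treatment of differentiated HepaRG monolayers, tested in duplicate at eight concentrations from 100 uM downward in 0.5% DMSO. mRNA is normalized to ACTB, GAPDH and POLR2A, with induction or suppression fitted relative to vehicle.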

Read-out in assay [12]: Thyroid Hormone Responsive (THRSP), THRSP (gene 7069)
Nature of the assay: LTEA_HepaRG_THRSP: Life Technologies and Expression Analysis (LTEA) Assay for Thyroid Hormone Responsive (THRSP) using HepaRG (AID 2283536). The note with it: mRNA level, 48 h; actives raise or lower the signal. In short, it runs like this: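 THRSP transcript quantified by Fluidigm qRT-PCR against three housekeeping genes after 48 h chemical exposure of HepaRG cells in serum-free induction medium; eight-point half-log series, top 100 uM, 0.5% DMSO vehicle, duplicate wells.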

Read-out in assay [13]: Cellular tumor antigen p53 (Homo sapiens) (UniProt P04637)
Description: LTEA_HepaRG_TP53: Life Technologies and Expression Analysis (LTEA) Assay for Tumor Protein P53 (TP53) using HepaRG (AID 2283537). The note with it: mRNA level, 48 h; actives raise or lower the signal. In short, it runs like this:
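Read-out is TP53 transcript level by microfluidic qRT-PCR, normalised to three housekeeping genes and fitted bidirectionally against DMSO. Human HepaRG cells received compounds for 48 h, highest concentration 100 uM.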

Read-out in assay [14]: UDP glucuronosyltransferase (UGT1A1), UGT1A1 (gene 54658)
Description: LTEA_HepaRG_UGT1A1: Life Technologies and Expression Analysis (LTEA) Assay for UDP glucuronosyltransferase (UGT1A1) using HepaRG (AID 2283538). The note with it: mRNA level, 48 h; actives raise or lower the signal. The essentials:
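HepaRG, 48 h chemical exposure (top 100 uM, half-log 8-pt, 0.5% DMSO vehicle), duplicate wells; qRT-PCR (TaqMan, Fluidigm array) for UGT1A1 mRNA, housekeeping-normalized; bidirectional curve fit vs DMSO baseline.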

Read-out in assay [15]: UDP glucuronosyltransferase (UGT1A6), UGT1A6 (gene 54578)
Description: LTEA_HepaRG_UGT1A6: Life Technologies and Expression Analysis (LTEA) Assay for UDP glucuronosyltransferase (UGT1A6) using HepaRG (AID 2283539). The following applies: mRNA level, 48 h; actives raise or lower the signal. The essentials:
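Measures mRNA change in HepaRG hepatic cells exposed 48 h to chemicals (eight-point, maximum 100 uM, 0.5% DMSO vehicle) in serum-free induction medium. Expression normalized to endogenous controls; DMSO served as negative control and baseline.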

The nature of assay [16]: LTEA_HepaRG_LDH_cytotoxicity: Cytotoxicity Assessment in the Life Technologies and Expression Analysis (LTEA) Assay (AID 2283563; active = hit-call score of the fitted dose curve at least 0.9, where 1 is the maximum). The essentials: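 Spent-medium LDH after 48 h chemical exposure of HepaRG cells in serum-free induction medium; eight concentrations, half-log dilutions from 100 uM, duplicate wells, fitted upward relative to 0.5% DMSO.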
Read-out in assay [17]: Pyruvate Dehydrogenase Kinase 4 (PDK4), PDK4 (gene 5166)
Nature of the assay: LTEA_HepaRG_PDK4: Life Technologies and Expression Analysis (LTEA) Assay for Pyruvate Dehydrogenase Kinase 4 (PDK4) using HepaRG (AID 2283525). The following applies: mRNA level, 48 h; actives raise or lower the signal. In short, it runs like this: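 Readout is qRT-PCR of PDK4 transcript, normalized to three housekeeping genes, with bidirectional fitting against 0.5% DMSO vehicle. Differentiated HepaRG cells were treated 48 h in serum-free induction medium, duplicate wells, eight-point half-log series topping at 100 uM.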

Assay [18] is described as follows: ATG_XTT_Cytotoxicity: Cytotoxicity Assessment in the Attagene TRANS-FACTORIAL HepG2 Assay (AID 2283584; active = hit-call score of the fitted dose curve at least 0.9, where 1 is the maximum). In short, it runs like this: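 24 h chemical exposure of reporter-transfected HepG2; XTT signal loss vs DMSO indicates cytotoxicity.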

Chain of Cellular tumor antigen p53 (Homo sapiens) (P04637 whole entry, looked up): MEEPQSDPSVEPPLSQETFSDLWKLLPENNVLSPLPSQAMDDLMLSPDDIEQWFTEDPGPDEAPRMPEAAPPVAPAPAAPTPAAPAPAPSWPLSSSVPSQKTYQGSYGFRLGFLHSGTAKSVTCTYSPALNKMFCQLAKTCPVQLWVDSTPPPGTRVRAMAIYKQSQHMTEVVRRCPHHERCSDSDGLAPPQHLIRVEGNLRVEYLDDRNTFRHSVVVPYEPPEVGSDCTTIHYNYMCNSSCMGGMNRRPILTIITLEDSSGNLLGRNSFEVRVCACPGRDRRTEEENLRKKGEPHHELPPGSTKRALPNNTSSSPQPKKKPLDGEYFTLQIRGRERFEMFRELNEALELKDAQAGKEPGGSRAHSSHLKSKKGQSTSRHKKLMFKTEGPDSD
Chain of Signal transducer and activator of transcription 3 (Homo sapiens) (P40763 whole entry, looked up): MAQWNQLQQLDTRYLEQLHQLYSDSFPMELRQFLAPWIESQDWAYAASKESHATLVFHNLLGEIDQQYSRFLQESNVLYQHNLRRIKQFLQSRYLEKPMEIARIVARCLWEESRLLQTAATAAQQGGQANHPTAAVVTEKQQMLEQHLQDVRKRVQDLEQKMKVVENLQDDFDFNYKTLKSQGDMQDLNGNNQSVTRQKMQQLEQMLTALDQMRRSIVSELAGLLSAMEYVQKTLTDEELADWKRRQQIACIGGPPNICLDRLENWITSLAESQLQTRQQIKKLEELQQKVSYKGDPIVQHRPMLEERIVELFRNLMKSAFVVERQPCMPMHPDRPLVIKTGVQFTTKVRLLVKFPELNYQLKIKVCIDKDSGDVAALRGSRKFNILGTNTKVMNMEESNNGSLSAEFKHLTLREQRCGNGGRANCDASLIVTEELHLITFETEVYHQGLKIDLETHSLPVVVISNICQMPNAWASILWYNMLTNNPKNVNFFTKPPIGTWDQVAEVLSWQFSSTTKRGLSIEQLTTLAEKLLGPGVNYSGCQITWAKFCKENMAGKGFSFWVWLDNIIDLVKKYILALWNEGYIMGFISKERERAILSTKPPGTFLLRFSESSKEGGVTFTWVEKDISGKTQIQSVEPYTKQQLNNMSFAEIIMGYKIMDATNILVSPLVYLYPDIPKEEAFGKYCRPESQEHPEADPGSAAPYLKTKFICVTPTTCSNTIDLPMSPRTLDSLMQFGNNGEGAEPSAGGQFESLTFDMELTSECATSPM
Chain of Nuclear factor erythroid 2-related factor 2 (Homo sapiens) (Q16236 whole entry, looked up): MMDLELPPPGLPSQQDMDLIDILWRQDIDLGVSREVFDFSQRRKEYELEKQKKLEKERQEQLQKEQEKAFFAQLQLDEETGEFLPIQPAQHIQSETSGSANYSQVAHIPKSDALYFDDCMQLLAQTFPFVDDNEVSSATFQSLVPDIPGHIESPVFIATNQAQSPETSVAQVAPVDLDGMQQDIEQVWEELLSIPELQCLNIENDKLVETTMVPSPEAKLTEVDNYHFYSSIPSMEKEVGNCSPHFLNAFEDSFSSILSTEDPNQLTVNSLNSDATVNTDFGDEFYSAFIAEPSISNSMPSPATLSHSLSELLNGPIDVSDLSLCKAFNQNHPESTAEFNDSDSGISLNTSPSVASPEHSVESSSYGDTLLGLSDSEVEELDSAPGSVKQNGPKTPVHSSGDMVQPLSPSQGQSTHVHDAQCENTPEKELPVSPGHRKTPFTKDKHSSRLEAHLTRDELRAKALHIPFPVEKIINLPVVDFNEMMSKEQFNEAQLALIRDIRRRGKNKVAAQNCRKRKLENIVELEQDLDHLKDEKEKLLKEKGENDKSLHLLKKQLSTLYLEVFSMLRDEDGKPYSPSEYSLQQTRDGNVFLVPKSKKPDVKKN

For the compound `CCn1nc(Cc2ccccc2)cc1C1CCN(C[C@H]2C[C@H](N(C)[C@@H](C(=O)O)C(C)C)C[C@@H]2c2cccc(F)c2)CC1`, the call in [1], in assay [3], in assay [4], in assay [5], in assay [6] and in assay [7] was inactive. For the same compound, the outcome was “inactive” in assay [8]; “inactive” in [9]; “inactive” in the assay with TIMP1, TIMP1 (gene 7076); “inactive” in assay [11]; “inactive” in assay [12]; “inactive” in assay [13]. The compound was called inactive in assay [14], in [15] and in assay [16]. Also, the concentration at half-maximal activity (AC50) in assay [2] is 12.4 µM (active); in assay [10], 73.3 µM (active).
As to `O=C1CCCCCN1`, the outcome in assay [1], in assay [2], in assay [17], in assay [4], in [5] and in [6] was inactive. Moreover, the outcome in assay [7] was “inactive”; in [8] it was “inactive”; in [9], “inactive”; in assay [10] it was “inactive”; in the assay with TIMP1, TIMP1 (gene 7076), “inactive”; in assay [11], “inactive”. For the same compound, the outcome in assay [12], in [13], in [14], in assay [15], in assay [16] and in [18] was inactive.
Regarding `Cc1ccc(C)c(O)c1`, the call in [1], in [2], in [17], in assay [4], in assay [5] and in assay [6] was inactive. The outcome in [7] was “inactive”; in assay [8], “inactive”; in [9] it was “inactive”; in assay [10], “inactive”; with TIMP1, TIMP1 (gene 7076), “inactive”; in assay [11] it was “inactive”. Further, the call in [12], in [13], in assay [14], in assay [15], in assay [16] and in assay [18] was inactive.
